In PubChem BioAssay (NCATS):
Inconclusive results are not listed. Where a call stands in place of a potency, no number is given. Calls of active or inactive are those of the source. The call rests on the fitted dose curve; in most records, active means well fitted curve in the direction sought with a large enough effect; inconclusive means small, poorly fitted or top-dose-only effect, or another doubt; inactive means no such curve, though single readings can be large; an effect the other way counts as inactive or inconclusive.

Experiments:
[1] = target: Aldehyde dehydrogenase, mitochondrial (Homo sapiens) (UniProt P05091); assay: qHTS for Inhibitors of the Aldehyde Dehydrogenase Family (ALDH2) Primary screen (AID 2061308); conditions: ALDH2 enzyme inhibition qHTS, 1536-well; series mostly up to 56 µM; further: nearly all actives have a fitted effect of over 55% in size
[2] = target: Retinaldehyde dehydrogenase 3 (Homo sapiens) (UniProt P47895); assay: qHTS for Inhibitors of the Aldehyde Dehydrogenase Family (ALDH1A3) Primary screen (AID 2061315); conditions: ALDH inhibition qHTS; series mostly up to 56 µM

Compound	Potency [1]	Potency [2]
COc1cnc(-c2ccc(Cn3c(CC(C)(C)C(=O)O)c(SC(C)(C)C)c4cc(OC[C@@H]5Cc6ccccc6N5C(C)=O)ccc43)cc2)nc1	inactive	inactive
COc1cc(NS(=O)(=O)c2ccc(C)cc2)c(C(=O)Nc2nc(-c3ccccc3)cs2)cc1OC	inactive	inactive
CN(c1cccc2cccnc12)S(=O)(=O)c1ccccc1	inactive	inactive
COc1cccc(C2c3c(ncn(-c4ccccc4OC)c3=N)Oc3ccc4ccccc4c32)c1 (stereo not drawn)	inactive	inactive
Fc1ccc(Nc2cc(-c3ccccc3)nc(-c3ccncc3)n2)cc1F	inactive	inactive
COc1cc(O)c(C(CC(=O)N2CCC(C)CC2)c2ccc(OC)c(OC)c2)c(OC)c1 (stereo not drawn)	inactive	inactive
Cc1nc(NCCO)c2nc(-c3ccccc3)n(CC3CCN(C)CC3)c2n1	inactive	inactive
CCCn1c(C)nc2c(N(C)CCN(C)C)nc(C)nc21	inactive	inactive
COc1ccc2c(c1)Oc1nc(-c3ccc(C)cc3)nc(SCC(=O)Nc3cccc(C(=O)O)c3)c1C2	inactive	inactive
O=[S+]([O-])(Nc1ccccc1)c1ccc(NCc2cccc(Cl)c2F)cc1	inactive	inactive
FC(F)(F)c1cccc(Nc2ccc(CNc3nc(-c4ccccc4C(F)(F)F)nc4ccccc34)cc2)c1	inactive	inactive
O=C1CCc2cc(S(=O)(=O)Nc3ccc4ncccc4c3)ccc2N1	inactive	inactive
Nc1ccc(S(=O)(=O)Nc2cccc3cccnc23)cc1	inactive	inactive
O=C1c2ccccc2C(=O)N1c1ccccc1O	inactive	inactive
